FBPA coupling cs – counter-screen for Giardia aldolase inhibitors: coupling enzyme system. coupling enzyme system counterscreen, AmpLite Red fluorescence. activity change, negative = inhibition, % at 58.2 µM, hits read low. 290,000 tested, 0.67% active. AID 2472; in the data active means activity change below about -30%
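Compounds tested against the coupling enzymes alone at 57.5 uM final; readout was AmpLite Red fluorescence (525/598 nm) after 20 min at RT.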
GALK inhibitor – galactokinase (human) inhibition; Purified GALK, Kinase-Glo residual ATP luminescence; 270,000 tested, 0.007% active; AID 1868; Potency, µM (top dose mostly 57.5 µM), without a hit: at the top dose activity change, negative = inhibition, hits mostly inhibitors; P51570; further: potency means the concentration at half of the fitted maximal effect
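GALK at 5 nM final was combined with compound, 35 uM ATP and 100 uM galactose in HEPES pH8.0 with MgCl2 and DTT. The reaction ran one hour at room temperature before luminescent ATP detection.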
VDR inh – vitamin D3 receptor (human) inhibition; Potency, µM, inactives show max response, negative = inhibition, actives largely listed as inhibitors; 400,000 tested, 0.93% active; P11473; VDR-SRC2-3 peptide fluorescence polarization, 2 h; AID 504847; further: potency means the concentration at half of the fitted maximal effect
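Compounds are added to VDR with labelled SRC2-3 coactivator peptide and held 2 h at room temperature. Inhibition of the VDR–peptide interaction is then read as a change in fluorescence polarization.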
PLK1 PBD block – PLK1 (human) polo-box domain binding inhibition | AID 720504 | Plk1 PBD binding of FITC phosphopeptide, fluorescence polarization | P53350 | Potency, µM, without a hit: max response, negative = inhibition, actives largely listed as inhibitors | 360,000 tested, 2.8% active; further: potency means the concentration at half of the fitted maximal effect; series mostly up to about 57 µM; nearly all actives have a fitted effect of over 65% in size
Target sequence (P53350 whole entry, looked up, the tested form may be a part): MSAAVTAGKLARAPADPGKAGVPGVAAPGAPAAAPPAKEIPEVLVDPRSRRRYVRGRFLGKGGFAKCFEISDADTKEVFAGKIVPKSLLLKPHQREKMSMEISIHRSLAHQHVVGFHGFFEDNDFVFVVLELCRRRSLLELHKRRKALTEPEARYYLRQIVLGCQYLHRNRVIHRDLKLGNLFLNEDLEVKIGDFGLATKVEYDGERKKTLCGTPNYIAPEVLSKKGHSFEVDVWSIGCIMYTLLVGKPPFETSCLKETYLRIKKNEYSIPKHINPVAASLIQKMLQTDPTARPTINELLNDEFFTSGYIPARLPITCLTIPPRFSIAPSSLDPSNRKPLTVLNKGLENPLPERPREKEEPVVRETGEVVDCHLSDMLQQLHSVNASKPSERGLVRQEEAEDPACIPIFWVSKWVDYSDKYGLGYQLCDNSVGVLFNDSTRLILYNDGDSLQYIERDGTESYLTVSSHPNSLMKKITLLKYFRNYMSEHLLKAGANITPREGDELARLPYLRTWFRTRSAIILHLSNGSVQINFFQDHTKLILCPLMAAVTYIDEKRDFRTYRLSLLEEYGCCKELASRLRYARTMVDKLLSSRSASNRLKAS
USP1-UAF1 inh – inhibitors of human USP1/UAF1 deubiquitinase | O94782 | recombinant USP1/UAF1, Ub-Rhodamine cleavage fluorescence | Potency, µM (doses to about 57.1 µM), without a hit: at the highest dose activity change, negative = inhibition, most hits filed as inhibitors | 390,000 tested, 0.23% active; further: potency means the concentration at half of the fitted maximal effect; nearly all actives have a fitted effect of over 60% in size
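1 nM enzyme complex + cpd, 15 min RT; start with Ub-Rho 150nM final; kinetic fluorescence ex 480/em 540, 6 reads q60 s. Buffer 50mM HEPES pH 7.8, 0.5mM EDTA, 0.1 mg/ml BSA, 1mM TCEP, 0.01% Tween-20.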
USP2a inh – inhibitors of human ubiquitin-specific protease USP2a. O75604. USP2 core, Ub-CHOP2 coupled fluorogenic reporter, 485/531. Potency, µM (doses to about 38.3 µM), for the others: top-dose activity change, negative = inhibition, actives largely listed as inhibitors. 330,000 tested, 0.01% active. AID 463254;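 further: potency means the concentration at half of the fitted maximal effect; plate controls were DMSO wells for no effect and full inhibition by NEM control for full effect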
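USP2 core (10nM final) preincubated 30min RT with compound in 20mM Tris-HCl pH 8.0, 2mM CaCl2, 2mM beta-mercaptoethanol, 0.05% CHAPS; 25nM Ub-CHOP2 plus 25nM reporter substrate added, fluorescence (Ex485/Em531) read after 60min.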
Numbers without * were called inactive; u = inconclusive; x = no result shown; ! = a repeat was not active. An excerpt weighted towards active compounds, which were near 3.2% of everything screened. Unless noted, the call rests on the fitted dose curve; in most records, active means well fitted curve in the direction sought with a large enough effect; inconclusive means small, poorly fitted or top-dose-only effect, or another doubt; inactive means no such curve, though single readings can be large; an effect the other way counts as inactive or inconclusive. Unless noted, on the % scale 0 is the no-effect control and ±100 the full control effect.

SMILES | FBPA coupling cs | GALK inhibitor | VDR inh | PLK1 PBD block | USP1-UAF1 inh | USP2a inh
Cc1ccc([C@@H]2CC=C(C(=O)O)[C@H](c3ccc(F)cc3)N2S(=O)(=O)c2ccc(C)cc2)cc1 | x | x | -22% | -20% | -16% | 0%
O=C(NCC1CCCO1)c1ccc2c(c1)N(Cc1ccccc1)C(=O)CS2=O (centres undefined) | 4 | 0% | u | 7.5µM* | -9% | -1%
O=C(Nc1ccc(N2CCCC2)c(Cl)c1)c1ccccc1F | x | x | x | -2% | -17% | x
Cn1c(=O)c2c(nc(N3CCCCCC3)n2CC(O)COc2ccccc2)n(C)c1=O (centres undefined) | 0 | 6% | u | 3µM* | -19% | 1%
CC(NC(=O)CN(C)Cc1nc2ccccc2c(=O)[nH]1)c1ccccc1 (centres undefined) | 1 | 1% | 11% | 2% | -10% | -2%
O=C(O)c1[nH]c2ccccc2c1C(c1cc(Cl)cc([N+](=O)[O-])c1O)c1c(C(=O)O)[nH]c2ccccc12 | 7 | -2% | 79µM* | 7.5µM* | 32µM* | -7%
O=C1/C(=C/c2ccncc2)SC(=S)N1Nc1ccccc1 | -5 | -7% | 50µM* | 5.3µM* | u | 5%
CC(=O)N1CCN(C(=S)c2ccc(N(C)C)cc2)CC1 | 6 | -1% | -13% | 21µM* | -20% | 4%
CC(C)Sc1nc(N)c2c3c(sc2n1)CN(C)CC3 | 1 | 1% | 11% | 27µM* | -12% | 0%
CCOC(=O)c1c(-c2ccccc2)csc1NC(=O)CSc1ccccc1 | -2 | x | -13% | -1% | -3% | -6%
O=C(Cn1nc(C(=O)O)c2ccccc2c1=O)NCc1ccco1 | 0 | 15% | -21% | 21µM* | -1% | 1%
Cc1ccc2c(c1)-c1c(ssc1=S)C(C)(C)N2C(=O)CSc1nncn1C | 5 | -1% | -25% | -24% | 10% | 3%
Cn1c(SCc2cccc(Br)c2)nc2c1c(=O)[nH]c(=O)n2C | 2 | -2% | 0% | 2% | -20% | 0%
COc1ccc2c(c1)C(=O)C1(CC2)OC1c1cccnc1 (centres undefined) | x | x | x | 0% | u | x
COc1ccc(NC(=O)C2=CC(c3ccc(OC)cc3)=NS(=O)(=O)N2C)cc1 | 10 | x | -9% | -3% | -17% | 0%
Cc1ccc2nc(-c3ccccc3NC(=O)CCC(=O)O)c(=O)[nH]c2c1 | 2 | 0% | 1% | 6% | -19% | 1%
O=C(Cc1ccsc1)NCC(c1ccco1)N1CCCCC1 (centres undefined) | -3 | 8% | 2% | -10% | -22% | 0%
CCOC(=O)CSc1nc(C2CC2)cc(-c2ccc(Cl)cc2)c1C#N | 0 | 0% | -14% | 24µM* | -21% | 2%
CCCC1COC(Cn2cncn2)(c2ccc(C)cc2)O1 (centres undefined) | 1 | 1% | 7% | -3% | 12% | -2%
Oc1ccc(Nc2nc(-c3ccccc3)nc3ccccc23)cc1 | 1 | 4% | -21% | 3% | 0% | -7%
COC(=O)c1cn(C(=O)c2cc(C)cc(C)c2)c2ccccc12 | 1 | -1% | -24% | 21µM* | -3% | 1%
COc1ccc2ccc(O)c(CN(C)CC(=O)Nc3ccccc3C(F)(F)F)c2c1 | -11 | 1% | u | 11µM* | -14% | -1%
COC(=O)Nc1nnc(CC(=O)Nc2ccccc2C)s1 | 2 | -1% | 2% | -6% | -13% | -3%
CCCCC(=O)Nc1sc(C(=O)N(CC)CC)c(C)c1C(=O)OC | 0 | -2% | 22µM* | 4.7µM* | -19% | 2%
CC(C)(C)NC(=O)C(c1ccncc1)N(C(=O)Cn1nnc(-c2ccc(F)cc2)n1)c1ccc(F)cc1 (centres undefined) | -1 | 3% | -22% | -16% | -12% | 1%
CC(C)CCn1c(SCc2ccc(Cl)cc2)nc2c1c(=O)[nH]c(=O)n2C | 2 | 2% | u | 27µM* | -20% | 0%
